Test results published in PubChem BioAssay AID1159580 (chemical genetic matrix, 2015).
Among all 5,500 compounds or so, about 2,000 (36%) were called active. Roughly 18% stayed inconclusive and do not appear here. Rule as the data show it: active = normalized growth mostly below about 0.91 (no sharp cut-off); inconclusive = no clear call, values can overlap the other calls; inactive = mostly above about 0.92. This is one part of the list.

Assay: chemical genetic growth profiling, strain panel (AID 1159580);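 also: tested at 20 µM; growth read once vehicle control cultures reached saturation at 30 °C; 1 = growth at the plate median or of vehicle wells; lower values mean less growth of the strain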
Conditions: S. cerevisiae deletion strains, growth OD

**Q.** With `C=C(CC)C(=O)c1ccc(OCC(=O)O)c(Cl)c1Cl` as the compound, how does the normalized growth (locus YJL187C, strain SWE1 (second series), stronger effect = lower value) read?
**A.** Its normalized growth is 0.968 (inactive).

**Q.** What about the normalized growth (locus YJL187C, strain SWE1, stronger effect = lower value) of the same compound?
**A.** The normalized growth was 1 (inactive).

**Q.** What about the normalized growth (locus YJR043C, strain POL32, stronger effect = lower value) of the same compound?
**A.** The normalized growth was 0.981 (inactive).

**Q.** What about the normalized growth (locus YJR066W, strain TOR1, stronger effect = lower value) of the same compound?
**A.** The normalized growth was 0.708 (active).

**Q.** And the normalized growth (locus YJR075W, strain HOC1, stronger effect = lower value)?
**A.** The normalized growth was 0.982 (inactive).

**Q.** What about the normalized growth (locus YKL009W, strain mrt4, stronger effect = lower value) of the same compound?
**A.** The normalized growth was 0.923 (inactive).

**Q.** And the normalized growth (locus YKL068W, stronger effect = lower value)?
**A.** Its normalized growth is 0.91 (active).

**Q.** And the normalized growth (locus YKL085W, strain MDH1 (second series), stronger effect = lower value)?
**A.** Its normalized growth is 0.938 (inactive).

**Q.** And the normalized growth (locus YKL085W, strain MDH1, stronger effect = lower value)?
**A.** The normalized growth was 0.938 (inactive).

**Q.** What about the normalized growth (locus YKL160W, strain elf1, stronger effect = lower value) of the same compound?
**A.** Its normalized growth is 1.06 (inactive).

**Q.** What about the normalized growth (locus YKR001C, strain vps1, stronger effect = lower value) of the same compound?
**A.** The normalized growth was 0.906 (inactive).

**Q.** And the normalized growth (locus YKR026C, strain gcn3, stronger effect = lower value)?
**A.** The normalized growth was 1 (inactive).

**Q.** And the normalized growth (locus YKR091W, strain srl3, stronger effect = lower value)?
**A.** Its normalized growth is 1.01 (inactive).

**Q.** And the normalized growth (locus YLL001W, strain dnm1, stronger effect = lower value)?
**A.** Its normalized growth is 1.05 (inactive).

**Q.** What about the normalized growth (locus YLL026W, stronger effect = lower value) of the same compound?
**A.** Its normalized growth is 1.01 (inactive).

**Q.** What about the normalized growth (locus YLL041C, strain sdh2, stronger effect = lower value) of the same compound?
**A.** The normalized growth was 1 (inactive).

**Q.** What about the normalized growth (locus YLR027C, strain aat2, stronger effect = lower value) of the same compound?
**A.** The normalized growth was 0.995 (inactive).

**Q.** What about the normalized growth (locus YLR039C, strain RIC1, stronger effect = lower value) of the same compound?
**A.** Its normalized growth is 0.91 (inactive).

**Q.** And the normalized growth (locus YLR058C, strain SHM2, stronger effect = lower value)?
**A.** The normalized growth was 0.972 (inactive).

**Q.** What about the normalized growth (locus YLR102C, strain apc9, stronger effect = lower value) of the same compound?
**A.** Its normalized growth is 0.972 (inactive).

**Q.** What about the normalized growth (locus YLR113W, strain HOG1, stronger effect = lower value) of the same compound?
**A.** The normalized growth was 0.551 (active).

**Q.** And the normalized growth (locus YLR221C, strain rsa3, stronger effect = lower value)?
**A.** The normalized growth was 1.04 (inactive).

**Q.** What about the normalized growth (locus YLR258W, strain gsy2, stronger effect = lower value) of the same compound?
**A.** Its normalized growth is 1.02 (inactive).

**Q.** What about the normalized growth (locus YLR262C, strain YPT6 (second series), stronger effect = lower value) of the same compound?
**A.** The normalized growth was 1.01 (inactive).

**Q.** And the normalized growth (locus YLR262C, strain YPT6, stronger effect = lower value)?
**A.** The normalized growth was 0.873 (inactive).

**Q.** What about the normalized growth (locus YLR268W, strain sec22, stronger effect = lower value) of the same compound?
**A.** Its normalized growth is 0.99 (inactive).

**Q.** And the normalized growth (locus YLR320W, strain mms22, stronger effect = lower value)?
**A.** Its normalized growth is 1.08 (inactive).

**Q.** And the normalized growth (locus YLR330W, strain CHS5, stronger effect = lower value)?
**A.** The normalized growth was 0.978 (inactive).

**Q.** And the normalized growth (locus YLR342W, strain FKS1 (second series), stronger effect = lower value)?
**A.** Its normalized growth is 0.983 (inactive).

**Q.** What about the normalized growth (locus YLR342W, strain FKS1, stronger effect = lower value) of the same compound?
**A.** Its normalized growth is 1.01 (inactive).

**Q.** And the normalized growth (locus YLR357W, strain rsc2, stronger effect = lower value)?
**A.** Its normalized growth is 0.995 (inactive).

**Q.** What about the normalized growth (locus YLR370C, strain arc18, stronger effect = lower value) of the same compound?
**A.** Its normalized growth is 1.02 (inactive).

**Q.** And the normalized growth (locus YLR371W, strain rom2, stronger effect = lower value)?
**A.** Its normalized growth is 0.953 (inactive).

**Q.** What about the normalized growth (locus YLR384C, strain iki3, stronger effect = lower value) of the same compound?
**A.** Its normalized growth is 1.01 (inactive).

**Q.** What about the normalized growth (locus YLR418C, strain cdc73, stronger effect = lower value) of the same compound?
**A.** The normalized growth was 1 (inactive).

**Q.** What about the normalized growth (locus YML016C, strain PPZ1, stronger effect = lower value) of the same compound?
**A.** The normalized growth was 0.982 (inactive).

**Q.** What about the normalized growth (locus YML032C, strain rad52, stronger effect = lower value) of the same compound?
**A.** Its normalized growth is 0.962 (inactive).

**Q.** And the normalized growth (locus YML120C, strain ndi1, stronger effect = lower value)?
**A.** Its normalized growth is 1.05 (inactive).

**Q.** And the normalized growth (locus YML124C, strain tub3, stronger effect = lower value)?
**A.** The normalized growth was 0.98 (inactive).

**Q.** And the normalized growth (locus YMR058W, strain fet3, stronger effect = lower value)?
**A.** The normalized growth was 1 (inactive).

**Q.** What about the normalized growth (locus YMR078C, strain ctf18, stronger effect = lower value) of the same compound?
**A.** Its normalized growth is 0.962 (inactive).

**Q.** And the normalized growth (locus YMR125W, strain sto1, stronger effect = lower value)?
**A.** The normalized growth was 1.02 (inactive).

**Q.** What about the normalized growth (locus YMR129W, stronger effect = lower value) of the same compound?
**A.** Its normalized growth is 1.01 (inactive).

**Q.** And the normalized growth (locus YMR205C, strain PFK2, stronger effect = lower value)?
**A.** The normalized growth was 1.06 (inactive).

**Q.** What about the normalized growth (locus YMR223W, strain ubp8, stronger effect = lower value) of the same compound?
**A.** The normalized growth was 1.02 (inactive).

**Q.** What about the normalized growth (locus YMR231W, strain pep5, stronger effect = lower value) of the same compound?
**A.** The normalized growth was 0.978 (inactive).

**Q.** What about the normalized growth (locus YMR307W, strain GAS1, stronger effect = lower value) of the same compound?
**A.** The normalized growth was 1 (inactive).

**Q.** And the normalized growth (locus YNL067W, strain RPL9B, stronger effect = lower value)?
**A.** Its normalized growth is 0.986 (inactive).

**Q.** And the normalized growth (locus YNL071W, strain lat1, stronger effect = lower value)?
**A.** Its normalized growth is 1.01 (inactive).

**Q.** And the normalized growth (locus YNL183C, strain NPR1, stronger effect = lower value)?
**A.** The normalized growth was 0.828 (active).

**Q.** What about the normalized growth (locus YNL209W, strain ssb2, stronger effect = lower value) of the same compound?
**A.** Its normalized growth is 1.02 (inactive).

**Q.** What about the normalized growth (locus YNL233W, strain BNI4, stronger effect = lower value) of the same compound?
**A.** The normalized growth was 0.988 (inactive).

**Q.** What about the normalized growth (locus YNL248C, strain rpa49, stronger effect = lower value) of the same compound?
**A.** The normalized growth was 1.01 (inactive).

**Q.** What about the normalized growth (locus YNL250W, strain rad50, stronger effect = lower value) of the same compound?
**A.** Its normalized growth is 0.913 (inactive).

**Q.** And the normalized growth (locus YNL271C, strain bni1, stronger effect = lower value)?
**A.** The normalized growth was 0.917 (active).

**Q.** And the normalized growth (locus YNL298W, strain CLA4, stronger effect = lower value)?
**A.** The normalized growth was 0.912 (inactive).

**Q.** What about the normalized growth (locus YNL307C, strain MCK1, stronger effect = lower value) of the same compound?
**A.** Its normalized growth is 0.98 (inactive).

**Q.** And the normalized growth (locus YNL322C, strain KRE1 (second series), stronger effect = lower value)?
**A.** The normalized growth was 1.02 (inactive).

**Q.** And the normalized growth (locus YNR049C, strain mso1, stronger effect = lower value)?
**A.** The normalized growth was 1.01 (inactive).

**Q.** And the normalized growth (locus YNR052C, strain pop2, stronger effect = lower value)?
**A.** Its normalized growth is 0.981 (inactive).

**Q.** And the normalized growth (locus YOL006C, strain TOP1, stronger effect = lower value)?
**A.** The normalized growth was 1 (inactive).

**Q.** And the normalized growth (locus YOL012C, strain htz1)?
**A.** Its normalized growth is 1.29 (inactive).

**Q.** What about the normalized growth (locus YOL147C, strain pex11, stronger effect = lower value) of the same compound?
**A.** Its normalized growth is 0.99 (inactive).

**Q.** And the normalized growth (locus YOR001W, strain rrp6, stronger effect = lower value)?
**A.** The normalized growth was 0.948 (inactive).

**Q.** And the normalized growth (locus YOR061W, strain CKA2, stronger effect = lower value)?
**A.** The normalized growth was 0.964 (inactive).

**Q.** What about the normalized growth (locus YOR069W, strain VPS5, stronger effect = lower value) of the same compound?
**A.** The normalized growth was 0.988 (inactive).

**Q.** What about the normalized growth (locus YOR070C, strain gyp1, stronger effect = lower value) of the same compound?
**A.** Its normalized growth is 1.04 (inactive).

**Q.** And the normalized growth (locus YOR080W, strain dia2, stronger effect = lower value)?
**A.** Its normalized growth is 1.01 (inactive).

**Q.** What about the normalized growth (locus YOR083W, strain WHI5, stronger effect = lower value) of the same compound?
**A.** The normalized growth was 1.05 (inactive).

**Q.** And the normalized growth (locus YOR106W, strain vam3, stronger effect = lower value)?
**A.** The normalized growth was 1.04 (inactive).

**Q.** What about the normalized growth (locus YOR136W, strain idh2, stronger effect = lower value) of the same compound?
**A.** The normalized growth was 0.979 (inactive).

**Q.** What about the normalized growth (locus YOR144C, strain elg1, stronger effect = lower value) of the same compound?
**A.** The normalized growth was 0.989 (inactive).

**Q.** And the normalized growth (locus YOR184W, strain ser1, stronger effect = lower value)?
**A.** The normalized growth was 0.991 (inactive).

**Q.** And the normalized growth (locus YOR231W, strain MKK1, stronger effect = lower value)?
**A.** The normalized growth was 0.909 (inactive).

**Q.** And the normalized growth (locus YOR265W, strain rbl2, stronger effect = lower value)?
**A.** Its normalized growth is 1.01 (inactive).

**Q.** What about the normalized growth (locus YOR270C, strain vph1, stronger effect = lower value) of the same compound?
**A.** Its normalized growth is 1.08 (inactive).

**Q.** What about the normalized growth (locus YOR290C, strain snf2, stronger effect = lower value) of the same compound?
**A.** Its normalized growth is 1.01 (inactive).

**Q.** What about the normalized growth (locus YOR316C, strain cot1, stronger effect = lower value) of the same compound?
**A.** Its normalized growth is 0.96 (inactive).

**Q.** And the normalized growth (locus YPL051W, strain arl3, stronger effect = lower value)?
**A.** Its normalized growth is 0.992 (inactive).

**Q.** And the normalized growth (locus YPL078C, strain atp4, stronger effect = lower value)?
**A.** The normalized growth was 1.04 (inactive).

**Q.** What about the normalized growth (locus YPL106C, strain sse1, stronger effect = lower value) of the same compound?
**A.** The normalized growth was 1.01 (inactive).

**Q.** What about the normalized growth (locus YPL240C, strain hsp82, stronger effect = lower value) of the same compound?
**A.** Its normalized growth is 1.02 (inactive).

**Q.** What about the normalized growth (locus YPL241C, strain CIN2, stronger effect = lower value) of the same compound?
**A.** The normalized growth was 0.983 (inactive).

**Q.** And the normalized growth (locus YPL256C, strain CLN2, stronger effect = lower value)?
**A.** Its normalized growth is 0.899 (inactive).

**Q.** What about the normalized growth (locus YPR119W, strain clb2, stronger effect = lower value) of the same compound?
**A.** The normalized growth was 0.973 (inactive).

**Q.** What about the normalized growth (locus YPR141C, strain kar3, stronger effect = lower value) of the same compound?
**A.** The normalized growth was 0.902 (active).

**Q.** And the normalized growth (locus YPR163C, strain tif3, stronger effect = lower value)?
**A.** The normalized growth was 0.981 (inactive).

**Q.** What about the normalized growth (locus YPR167C, strain met16, stronger effect = lower value) of the same compound?
**A.** The normalized growth was 0.989 (inactive).

**Q.** And the normalized growth (strain wtn01, stronger effect = lower value)?
**A.** Its normalized growth is 0.997 (inactive).
